SMARCA2 act: SMARCA2 (BRM) function activators, primary screen, cell-based, luminescence, high throughput; MG213 cells, MMTV-luciferase reporter, dexamethasone, overnight; activation, % at 9.1 µM; 1% of 370,000 active; AID 652017, 2013; in the data active = activation above about 7.8%;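 note: 0% = vehicle wells and 100% = reference activator wells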
ssDAF12 agonist: S. stercoralis DAF-12 nuclear receptor activators, primary screen, cell-based, luminescence, HEK293, GRIP1 co-expression, lit1-tk-luc; Nuclear hormone receptor DAF-12 (Strongyloides stercoralis); HEK293 ssDAF-12/GRIP1 lit1-tk-luc reporter; % of 3 µM dafachronic acid response; activation, % at 6.8 µM; 1% of 370,000 active;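 active = activation above the mean over all tested compounds plus 3 SD, cut at about 0.9% in these data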;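 note: 0% = DMSO-only wells and 100% = 3 µM delta7-dafachronic acid wells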
DAX1 inh-1: DAX1 (NR0B1) inhibitors, primary screen, cell-based, HEK293, Gal4-DAX1, luciferase luminescence; 0.99% of 340,000 active; inhibition, % at 6.75 µM; Nuclear receptor subfamily 0 group B member 1 (Homo sapiens), P51843; AID 504766, 2011; HEK293 Gal4-DAX1 luciferase reporter;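 active = inhibition above the mean over all tested compounds plus 3 SD, cut at about 4.2% in these data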;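 note: 0% = DAX1-transfected cells with DMSO and 100% = empty-vector control cells with DMSO; inhibition shows as a rise in luminescence from relieved DAX1 repression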
Target sequence (P51843 207-470 limits assumed): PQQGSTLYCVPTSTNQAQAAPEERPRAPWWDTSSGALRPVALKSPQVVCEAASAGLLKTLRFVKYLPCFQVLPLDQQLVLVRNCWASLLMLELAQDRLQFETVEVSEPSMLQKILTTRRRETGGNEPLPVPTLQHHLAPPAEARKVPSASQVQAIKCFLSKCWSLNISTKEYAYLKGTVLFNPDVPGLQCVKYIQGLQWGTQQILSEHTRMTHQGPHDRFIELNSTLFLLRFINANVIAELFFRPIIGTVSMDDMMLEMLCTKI
hcDAF12 agonist: H. contortus DAF-12 nuclear receptor activators, primary screen, cell-based, luminescence, HEK293, lit1-tk-luc reporter; 1.4% of 370,000 active; activation, % at 6.8 µM; AID 652067, 2013; HEK293 hcDAF-12 lit1-tk-luc reporter; 0% DMSO, 100% Δ7-dafachronic acid;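 active = activation above the mean of all tested compounds plus 3 SD, cut at about 5.5% in these data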;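 note: 100% = response to 3 µM Δ7-dafachronic acid high control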
DAX1 inh-2: DAX1 (NR0B1) inhibitors on StAR promoter, primary screen, cell-based, luminescence, SF-1 (NR5A1), full-length DAX-1; HEK293T StAR-luciferase reporter, SF-1/DAX-1 repression relief; inhibition, % at 6.8 µM; 1.1% of 370,000 active;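 active = inhibition above the mean over all tested compounds plus 3 SD, cut at about 3.6% in these data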;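 note: 0% = DAX-1 cells with DMSO and 100% = cells lacking DAX-1 with DMSO; higher inhibition means more luminescence from relief of DAX-1 repression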
hgDAF12 agonist: H. glycines DAF-12 receptor agonists, primary screen, cell-based, luminescence, HEK293, GAL4 fusion, UAS-luciferase | activation, % at 6.8 µM | 1.8% of 370,000 active | HEK293 GAL4-hgDAF12 UAS-luciferase reporter, agonist luminescence; normalized to butyrate control;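 active = activation above a cutoff set at the mean of all screened compounds plus 3 SD, cut at about 10% in these data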;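 note: 0% = DMSO wells and 100% = sodium butyrate wells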
Numbers without * were called inactive. Shown are actives, neighbours in structure and some others; about 4.8% of the full set was active somewhere.

`CCOC(=O)CNC(=O)/C=C/c1ccc2c(c1)OCO2` gave SMARCA2 act -5.0, ssDAF12 agonist 0.9*, DAX1 inh-1 -0.4, hcDAF12 agonist 0.3, DAX1 inh-2 -0.5 and hgDAF12 agonist 7.1.
CCC(C)Nc1nc(Cl)nc(N(C#N)CN2C(=O)c3ccccc3S2(=O)=O)n1 (stereo not drawn) was read as SMARCA2 act 6.4, ssDAF12 agonist -1.2, DAX1 inh-1 1.2, hcDAF12 agonist -1.2, DAX1 inh-2 -0.1 and hgDAF12 agonist 1.7.
C=CCn1c(=O)c(C(=O)Nc2ccccc2C(=O)OCC)c(O)c2ccccc21 was read as SMARCA2 act 2.4, ssDAF12 agonist -0.8, DAX1 inh-1 0.1, hcDAF12 agonist 1.4, DAX1 inh-2 -1.0 and hgDAF12 agonist -1.4.
`Cc1ccc(C)c(N(C(=O)c2csnn2)C(C(=O)NC2CCCCC2)c2cccnc2)c1` (stereo not drawn) gave SMARCA2 act -0.2, ssDAF12 agonist -1.1, DAX1 inh-1 4.4*, hcDAF12 agonist 1.8, DAX1 inh-2 0.1 and hgDAF12 agonist -1.6.
For O=C(CN1C(=O)NC2(CCc3ccccc32)C1=O)Nc1cccc(Cl)c1 (stereo not drawn) the results were SMARCA2 act -4.8, ssDAF12 agonist 0.1, DAX1 inh-1 -1.3, hcDAF12 agonist -1.0, DAX1 inh-2 -0.7 and hgDAF12 agonist -1.8.
Cc1cc(N2Cc3ccccc3C2)ccc1C=O was read as SMARCA2 act 0.5, ssDAF12 agonist -0.1, DAX1 inh-1 0.1, hcDAF12 agonist 5.3, DAX1 inh-2 1.5 and hgDAF12 agonist 13.1*.
`O=C(CCCc1ccccc1)NC1CC1` gave SMARCA2 act 0.9, ssDAF12 agonist -0.8, DAX1 inh-1 -0.4, hcDAF12 agonist 5.7*, DAX1 inh-2 0.1 and hgDAF12 agonist 1.4.
Screening O=C(COCc1ccccc1)N1CCC(Oc2cccnc2)CC1 returned SMARCA2 act 3.8, ssDAF12 agonist 0.0, hcDAF12 agonist 0.9, DAX1 inh-2 3.1 and hgDAF12 agonist 5.3.
Screening Nc1c(C(=O)Nc2ccc3c(c2)OCCO3)nnn1Cc1ccc(F)cc1 returned SMARCA2 act 3.7, ssDAF12 agonist 0.0, DAX1 inh-1 -0.1, hcDAF12 agonist 2.5, DAX1 inh-2 4.2* and hgDAF12 agonist 8.8.
`CCOc1ccc(CCNC(=O)COC(=O)c2cc([N+](=O)[O-])ccc2N2CCOCC2)cc1OCC` gave SMARCA2 act 0.4, ssDAF12 agonist -1.3, DAX1 inh-1 -0.7, hcDAF12 agonist -1.7, DAX1 inh-2 -6.0 and hgDAF12 agonist 0.3.
`CCc1c(-c2ccc(Br)cc2)ncn1CCc1ccccc1OC` gave SMARCA2 act -4.2, ssDAF12 agonist -1.8, hcDAF12 agonist -0.5, DAX1 inh-2 -1.4 and hgDAF12 agonist -1.4.
`CCOc1ccc2ccccc2c1CNCCN1CCOCC1` gave SMARCA2 act -1.4, ssDAF12 agonist -0.6, DAX1 inh-1 -0.3, hcDAF12 agonist 0.0, DAX1 inh-2 -0.4 and hgDAF12 agonist 0.0.
CCc1ccc(N2C(=O)CC(Cn3nc(C)cc3C)C2=O)cc1 (stereo not drawn) was read as SMARCA2 act 2.9, ssDAF12 agonist -0.8, DAX1 inh-1 5.1*, hcDAF12 agonist 0.3, DAX1 inh-2 -0.3 and hgDAF12 agonist -0.4.
For O=C(OCc1cn(Cc2ccccc2)nn1)N1CCCC1 the results were SMARCA2 act -1.6, ssDAF12 agonist -0.5, hcDAF12 agonist -1.2, DAX1 inh-2 -1.3 and hgDAF12 agonist -4.9.
`COc1ccc(C(=O)CC(=O)c2ccccc2)cc1` gave SMARCA2 act 5.6, ssDAF12 agonist -0.4, hcDAF12 agonist 4.2, DAX1 inh-2 1.1 and hgDAF12 agonist 11.0*.

Screening data deposited in PubChem BioAssay by The Scripps Research Institute Molecular Screening Center.
